Measurements reported in PubChem BioAssay (EPA / NIEHS).
Results filed as inconclusive are left out. Calls of active or inactive are those of the source. How the source made its calls: active means hit-call score of the fitted dose curve at least 0.9, where 1 is the maximum; inconclusive means response in the unintended direction; inactive means score below 0.9.

Target: human Protein Tyrosine Phosphatase Non-receptor Type 1 (PTPN1), PTPN1 (gene 5770) (UniProt P18031)
Experiment: NVS_ENZ_hPTPN1: NovaScreen (NVS) Enzymatic Assay for human Protein Tyrosine Phosphatase Non-receptor Type 1 (PTPN1) (AID 2283201)
Outline: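 Cell-free fluorogenic-substrate activity assay on recombinant enzyme, read 1.33 h after dosing by fluorescence and electrophoretic mobility shift; loss of signal vs DMSO baseline. Primary screen in duplicate at 25 uM, hits then run in concentration-response up to 50 uM.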

Structure (SMILES)	AC50	outcome
CCCCCCCCCCCCc1ccccc1S(=O)(=O)O	15.5 µM (active)	
CCCCCCCC(=O)O		inactive
CCC(=C(c1ccc(O)cc1)c1ccc(OCCN(C)C)cc1)c1ccccc1		inactive

Target: Tyrosine-protein phosphatase non-receptor type 12 (Homo sapiens) (UniProt Q05209)
Sequence (Q05209 whole entry, looked up): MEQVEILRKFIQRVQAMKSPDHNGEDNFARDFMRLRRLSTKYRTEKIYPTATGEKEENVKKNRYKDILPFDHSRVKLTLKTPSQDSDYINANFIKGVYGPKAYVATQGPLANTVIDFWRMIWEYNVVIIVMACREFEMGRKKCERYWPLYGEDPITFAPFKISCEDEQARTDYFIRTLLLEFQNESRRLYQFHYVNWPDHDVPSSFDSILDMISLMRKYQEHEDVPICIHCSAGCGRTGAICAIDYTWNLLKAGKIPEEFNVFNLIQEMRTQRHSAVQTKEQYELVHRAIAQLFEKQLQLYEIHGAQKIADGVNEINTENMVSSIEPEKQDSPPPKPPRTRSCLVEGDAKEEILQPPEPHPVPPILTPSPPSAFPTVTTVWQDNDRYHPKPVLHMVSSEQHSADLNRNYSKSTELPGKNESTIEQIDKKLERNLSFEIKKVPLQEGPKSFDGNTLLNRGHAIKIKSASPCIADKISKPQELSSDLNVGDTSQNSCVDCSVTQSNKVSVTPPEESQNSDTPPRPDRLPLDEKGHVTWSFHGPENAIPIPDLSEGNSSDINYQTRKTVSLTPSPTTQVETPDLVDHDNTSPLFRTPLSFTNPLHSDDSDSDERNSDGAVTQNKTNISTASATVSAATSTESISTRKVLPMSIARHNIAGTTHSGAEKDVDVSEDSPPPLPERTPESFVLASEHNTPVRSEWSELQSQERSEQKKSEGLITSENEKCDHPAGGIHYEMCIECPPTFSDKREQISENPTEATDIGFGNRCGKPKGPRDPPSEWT
Experiment: NVS_ENZ_hPTPN12: NovaScreen (NVS) Enzymatic Assay for human Protein Tyrosine Phosphatase Non-receptor Type 12 (PTPN12) (AID 2283204)
Outline: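 Single-concentration duplicates (25 uM) preceded singleton concentration-response up to 50 uM for chemicals passing threshold. Cell-free recombinant PTPN12 activity was read 1.33 h after dosing via fluorescence after mobility-shift separation; loss of signal versus DMSO.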

Structure (SMILES)	AC50	outcome
CCCCCCCCCCCCc1ccccc1S(=O)(=O)O	11.3 µM (active)	
ClC1=C(Cl)C(Cl)(Cl)C(Cl)=C1Cl		inactive
O=c1c(-c2ccc(O)cc2)coc2cc(O)ccc12		inactive
COCC(C)OCC(C)O (stereo not given)		inactive

Target: Tyrosine-protein phosphatase non-receptor type 13 (Homo sapiens) (UniProt Q12923)
Experiment: NVS_ENZ_hPTPN13: NovaScreen (NVS) Enzymatic Assay for human Protein Tyrosine Phosphatase Non-receptor Type 13 (PTPN13) (AID 2283205)
Outline: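 Cell-free assay of recombinant human PTPN13 with a fluorescent substrate, product separated by electrophoretic mobility shift and read 0.5 h after dosing. Primary screen at 25 uM in duplicate, then concentration-response up to 50 uM. Loss of signal fitted against DMSO.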

Structure (SMILES)	AC50	outcome
CCCCCCCCCCCCc1ccccc1S(=O)(=O)O	21.1 µM (active)	
COCC(C)OCC(C)O (stereo not given)		inactive
CCN(CC)CCNc1ccc(CNC=O)c2sc3ccc(OC)cc3c(=O)c12		inactive

Target: Tyrosine-protein phosphatase non-receptor type 14 (Homo sapiens) (UniProt Q15678)
Sequence (Q15678 whole entry, looked up): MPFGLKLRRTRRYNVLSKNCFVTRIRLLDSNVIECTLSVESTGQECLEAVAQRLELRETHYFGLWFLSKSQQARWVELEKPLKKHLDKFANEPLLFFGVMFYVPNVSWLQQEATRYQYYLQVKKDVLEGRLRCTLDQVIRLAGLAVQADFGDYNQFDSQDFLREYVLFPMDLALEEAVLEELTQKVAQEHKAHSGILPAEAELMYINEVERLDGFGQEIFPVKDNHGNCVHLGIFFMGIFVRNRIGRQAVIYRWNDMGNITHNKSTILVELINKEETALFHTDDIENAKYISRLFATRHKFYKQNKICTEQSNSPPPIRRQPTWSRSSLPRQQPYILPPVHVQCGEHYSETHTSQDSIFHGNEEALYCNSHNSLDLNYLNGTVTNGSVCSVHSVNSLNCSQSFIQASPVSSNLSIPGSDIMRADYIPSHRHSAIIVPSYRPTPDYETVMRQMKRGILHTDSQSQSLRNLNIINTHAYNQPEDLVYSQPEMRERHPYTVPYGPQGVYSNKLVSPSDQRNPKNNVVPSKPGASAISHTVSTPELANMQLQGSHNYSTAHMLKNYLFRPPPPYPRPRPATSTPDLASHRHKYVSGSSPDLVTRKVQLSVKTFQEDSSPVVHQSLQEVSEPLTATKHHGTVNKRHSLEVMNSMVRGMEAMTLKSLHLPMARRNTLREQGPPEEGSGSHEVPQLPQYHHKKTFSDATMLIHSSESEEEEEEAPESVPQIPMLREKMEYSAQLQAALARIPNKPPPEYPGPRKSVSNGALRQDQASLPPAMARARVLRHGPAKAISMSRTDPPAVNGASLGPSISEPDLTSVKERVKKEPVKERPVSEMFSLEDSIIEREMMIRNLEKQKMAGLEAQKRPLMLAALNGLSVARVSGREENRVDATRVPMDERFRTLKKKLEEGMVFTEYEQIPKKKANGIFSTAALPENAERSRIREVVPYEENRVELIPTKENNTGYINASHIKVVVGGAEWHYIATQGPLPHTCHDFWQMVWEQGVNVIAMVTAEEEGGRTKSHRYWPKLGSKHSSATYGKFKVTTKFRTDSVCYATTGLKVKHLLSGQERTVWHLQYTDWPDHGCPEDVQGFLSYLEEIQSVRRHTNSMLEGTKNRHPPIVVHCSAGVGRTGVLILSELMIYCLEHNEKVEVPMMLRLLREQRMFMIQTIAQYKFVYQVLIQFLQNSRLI
Experiment: NVS_ENZ_hPTPN14: NovaScreen (NVS) Enzymatic Assay for human Protein Tyrosine Phosphatase Non-receptor Type 14 (PTPN14) (AID 2283206)
Outline: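 Cell-free recombinant human PTPN14 with fluorescent substrate, read 0.5 h after dosing by fluorescence and electrophoretic mobility shift separating substrate from product. Primary screen at 25 uM in duplicate; hits run to 50 uM maximum; loss of signal versus DMSO.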

Structure (SMILES)	AC50	outcome
CCCCCCCCCCCCc1ccccc1S(=O)(=O)O	38.2 µM (active)	
CC(=O)CC(C)(C)O		inactive
O=c1c(-c2ccc(O)cc2)coc2cc(O)ccc12		inactive

Target: human Protein Tyrosine Phosphatase Non-receptor Type 4 (PTPN4), PTPN4 (gene 5775) (UniProt P29074)
Sequence (P29074 whole entry, looked up): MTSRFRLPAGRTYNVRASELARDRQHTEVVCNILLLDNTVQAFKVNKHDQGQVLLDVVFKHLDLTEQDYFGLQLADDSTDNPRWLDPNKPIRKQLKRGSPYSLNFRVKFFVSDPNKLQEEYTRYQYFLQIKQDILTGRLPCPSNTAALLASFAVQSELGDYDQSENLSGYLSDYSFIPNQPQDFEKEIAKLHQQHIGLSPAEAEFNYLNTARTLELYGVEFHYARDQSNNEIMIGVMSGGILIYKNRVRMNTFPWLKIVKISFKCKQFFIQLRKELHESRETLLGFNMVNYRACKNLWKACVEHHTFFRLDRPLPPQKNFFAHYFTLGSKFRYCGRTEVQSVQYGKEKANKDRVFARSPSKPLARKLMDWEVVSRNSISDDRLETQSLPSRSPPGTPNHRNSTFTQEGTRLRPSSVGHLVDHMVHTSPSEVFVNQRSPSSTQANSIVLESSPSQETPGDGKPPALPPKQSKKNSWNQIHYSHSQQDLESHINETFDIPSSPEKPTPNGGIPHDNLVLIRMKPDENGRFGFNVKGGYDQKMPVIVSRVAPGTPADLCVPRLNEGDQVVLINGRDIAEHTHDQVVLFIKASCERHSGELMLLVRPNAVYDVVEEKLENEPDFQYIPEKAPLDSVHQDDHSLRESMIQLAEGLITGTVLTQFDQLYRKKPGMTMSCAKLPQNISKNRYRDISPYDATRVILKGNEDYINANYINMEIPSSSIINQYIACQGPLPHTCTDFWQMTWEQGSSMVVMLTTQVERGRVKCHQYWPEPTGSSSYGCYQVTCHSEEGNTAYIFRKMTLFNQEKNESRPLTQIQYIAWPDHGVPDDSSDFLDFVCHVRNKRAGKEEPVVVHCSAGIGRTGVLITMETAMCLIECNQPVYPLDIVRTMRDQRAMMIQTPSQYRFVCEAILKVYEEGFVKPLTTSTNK
Experiment: NVS_ENZ_hPTPN4: NovaScreen (NVS) Enzymatic Assay for human Protein Tyrosine Phosphatase Non-receptor Type 4 (PTPN4) (AID 2283208)
Procedure: NVS_ENZ_hPTPN4 is a biochemical, single-readout assay that uses extracted gene-proteins from SF9 in a cell-free assay. Measurements were taken 1.33 hours after chemical dosing in a 384-well plate.NVS_ENZ_hPTPN4 is one of one assay component(s) measured or calculated from the NVS_ENZ_hPTPN4 assay. It is designed to make measurements of enzyme activity, a form of enzyme reporter, as detected with fluorescence intensity signals by Fluorescence and electrophoretic mobility shift technology.Data from the assay component NVS_ENZ_hPTPN4 was analyzed into 1 assay endpoint. This assay endpoint, NVS_ENZ_hPTPN4, was analyzed in the positive analysis fitting direction relative to DMSO as the negative control and baseline of activity. Using a type of enzyme reporter, loss-of-signal activity can be used to understand changes in the enzymatic activity as they relate to the gene PTPN4. Furthermore, this assay endpoint can be referred to as a primary readout, because this assay has produced multiple assay endpoints where this one serves a enzymatic activity function. To generalize the intended target to other relatable targets, this assay endpoint is annotated to the phosphatase intended target family, where the subfamily is non-receptor tyrosine phosphatase.
Binding assays used specific radioligands (tritiated, iodinated) with non-radioactive competitive displacement ligands in agonist or antagonist protocols (as indicated) and various reference compounds and inhibitors to titrate specific binding to receptors and transporters. Most enzyme assays (CYPs, kinases, phosphatases, proteases, HDACs) used recombinant protein and specific substrates (fluorescence mostly, some colorimetric and radioactive) and inhibitors, followed by a biochemical separation of substrate and product. All assays for the biochemical HTS were initially run in duplicate at a single concentration (10 uM for CYP450 assays and 25 uM for all others). Assay-chemical combinations meeting a pre-defined threshold (e.g., 30% inhibition and other criteria defined below) were then run in singleton concentration-response format with maximum concentration of 20 uM for CYPs and 50 uM for all others. Each assay was run with positive and negative controls, and concurrent controls on every plate. The follow-up (secondary) screen tested active chemical-pairs in concentration series, as well as a few additional assays not tested in the primary screen, some selected negative inactives, and several cases re-run in the concentration series for confirmatory purposes.

Structure (SMILES)	AC50	outcome
CCCCCCCCCCCCc1ccccc1S(=O)(=O)O	19.8 µM (active)	
CC[C@H](C)[C@@H](C(=O)O)n1sc2ccccc2c1=O		inactive
N#C[C@@H]1CC(F)(F)CN1C(=O)CNC1CC2CCC(C1)N2c1ncccn1 (stereo not given in full)		inactive
ClC1=C(Cl)C(Cl)(Cl)C(Cl)=C1Cl		inactive
CN1CCC[C@H]1c1cccnc1		inactive
COCC(C)OCC(C)O (stereo not given)		inactive

Target: human Protein Tyrosine Phosphatase Non-receptor Type 9 (PTPN9), PTPN9 (gene 5780) (UniProt P43378)
Experiment: NVS_ENZ_hPTPN9: NovaScreen (NVS) Enzymatic Assay for human Protein Tyrosine Phosphatase Non-receptor Type 9 (PTPN9) (AID 2283209)
Outline: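 Sf9-expressed enzyme in a cell-free assay, fluorescence read 1.33 h after dosing with mobility-shift separation of substrate and product. Tested at 25 uM in duplicate, then up to 50 uM; signal loss versus DMSO.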

Structure (SMILES)	AC50	outcome
CCCCCCCCCCCCc1ccccc1S(=O)(=O)O	4.22 µM (active)	
NC(=O)N(O)[C@@H]1C=C[C@H](Oc2cccc(Oc3ccc(F)cc3)c2)C1		inactive
COCC(C)OCC(C)O (stereo not given)		inactive

Target: human Protein Tyrosine Phosphatase Receptor Type F (PTPRF), PTPRF (gene 5792) (UniProt P10586)
Sequence (P10586 whole entry, looked up): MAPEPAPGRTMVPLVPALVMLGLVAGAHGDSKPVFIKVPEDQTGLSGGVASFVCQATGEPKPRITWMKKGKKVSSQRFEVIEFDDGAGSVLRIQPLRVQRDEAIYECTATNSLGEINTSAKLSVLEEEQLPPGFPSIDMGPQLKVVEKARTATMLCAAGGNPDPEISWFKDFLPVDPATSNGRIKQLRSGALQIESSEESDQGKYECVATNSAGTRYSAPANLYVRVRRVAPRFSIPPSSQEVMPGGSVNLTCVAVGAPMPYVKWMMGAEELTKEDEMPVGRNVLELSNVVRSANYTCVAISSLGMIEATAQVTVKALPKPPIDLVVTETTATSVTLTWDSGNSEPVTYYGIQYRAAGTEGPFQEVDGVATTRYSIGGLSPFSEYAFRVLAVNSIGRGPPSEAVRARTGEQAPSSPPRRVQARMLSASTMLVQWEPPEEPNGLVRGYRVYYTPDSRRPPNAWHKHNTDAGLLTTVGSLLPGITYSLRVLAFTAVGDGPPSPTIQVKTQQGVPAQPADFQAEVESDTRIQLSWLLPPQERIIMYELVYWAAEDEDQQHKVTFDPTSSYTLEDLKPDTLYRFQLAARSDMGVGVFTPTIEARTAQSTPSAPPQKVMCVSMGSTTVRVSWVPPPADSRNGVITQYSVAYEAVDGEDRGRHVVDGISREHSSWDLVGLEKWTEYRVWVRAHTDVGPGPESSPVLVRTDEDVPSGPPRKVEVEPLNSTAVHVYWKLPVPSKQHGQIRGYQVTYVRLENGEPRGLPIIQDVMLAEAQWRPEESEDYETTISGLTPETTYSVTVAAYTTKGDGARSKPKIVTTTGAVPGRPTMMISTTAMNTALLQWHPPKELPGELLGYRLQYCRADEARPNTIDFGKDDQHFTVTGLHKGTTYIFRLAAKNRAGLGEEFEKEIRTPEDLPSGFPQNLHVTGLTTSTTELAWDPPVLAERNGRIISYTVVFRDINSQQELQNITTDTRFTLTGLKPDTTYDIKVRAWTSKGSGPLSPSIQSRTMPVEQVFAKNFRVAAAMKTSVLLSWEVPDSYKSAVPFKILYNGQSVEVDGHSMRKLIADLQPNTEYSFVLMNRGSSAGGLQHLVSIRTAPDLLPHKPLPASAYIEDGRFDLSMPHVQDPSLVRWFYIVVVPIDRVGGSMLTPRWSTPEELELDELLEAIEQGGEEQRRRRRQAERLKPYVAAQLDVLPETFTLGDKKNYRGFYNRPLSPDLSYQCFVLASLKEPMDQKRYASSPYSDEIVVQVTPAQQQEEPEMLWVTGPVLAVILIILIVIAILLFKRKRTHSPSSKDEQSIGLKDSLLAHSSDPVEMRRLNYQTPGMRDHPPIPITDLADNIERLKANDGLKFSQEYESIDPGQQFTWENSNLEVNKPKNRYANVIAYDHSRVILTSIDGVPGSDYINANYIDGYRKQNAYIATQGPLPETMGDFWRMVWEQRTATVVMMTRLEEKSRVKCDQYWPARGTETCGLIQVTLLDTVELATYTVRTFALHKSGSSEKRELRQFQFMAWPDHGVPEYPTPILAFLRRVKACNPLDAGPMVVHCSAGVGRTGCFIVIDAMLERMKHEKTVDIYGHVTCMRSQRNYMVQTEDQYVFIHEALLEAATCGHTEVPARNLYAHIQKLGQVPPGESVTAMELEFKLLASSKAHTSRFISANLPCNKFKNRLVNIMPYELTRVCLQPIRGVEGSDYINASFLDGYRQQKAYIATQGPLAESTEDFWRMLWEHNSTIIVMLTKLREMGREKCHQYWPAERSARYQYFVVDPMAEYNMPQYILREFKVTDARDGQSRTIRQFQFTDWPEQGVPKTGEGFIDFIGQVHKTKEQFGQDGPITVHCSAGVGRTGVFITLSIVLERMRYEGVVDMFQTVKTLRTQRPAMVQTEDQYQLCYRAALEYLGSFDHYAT
Experiment: NVS_ENZ_hPTPRF: NovaScreen (NVS) Enzymatic Assay for human Protein Tyrosine Phosphatase Receptor Type F (PTPRF) (AID 2283213)
Procedure: NVS_ENZ_hPTPRF is a biochemical, single-readout assay that uses extracted gene-proteins in a cell-free assay. Measurements were taken 1 hour after chemical dosing in a 384-well plate.NVS_ENZ_hPTPRF is one of one assay component(s) measured or calculated from the NVS_ENZ_hPTPRF assay. It is designed to make measurements of enzyme activity, a form of enzyme reporter, as detected with fluorescence intensity signals by Fluorescence and electrophoretic mobility shift technology.Data from the assay component NVS_ENZ_hPTPRF was analyzed into 1 assay endpoint. This assay endpoint, NVS_ENZ_hPTPRF, was analyzed in the positive analysis fitting direction relative to DMSO as the negative control and baseline of activity. Using a type of enzyme reporter, loss-of-signal activity can be used to understand changes in the enzymatic activity as they relate to the gene PTPRF. Furthermore, this assay endpoint can be referred to as a primary readout, because this assay has produced multiple assay endpoints where this one serves a enzymatic activity function. To generalize the intended target to other relatable targets, this assay endpoint is annotated to the phosphatase intended target family, where the subfamily is receptor tyrosine phosphatase.
Binding assays used specific radioligands (tritiated, iodinated) with non-radioactive competitive displacement ligands in agonist or antagonist protocols (as indicated) and various reference compounds and inhibitors to titrate specific binding to receptors and transporters. Most enzyme assays (CYPs, kinases, phosphatases, proteases, HDACs) used recombinant protein and specific substrates (fluorescence mostly, some colorimetric and radioactive) and inhibitors, followed by a biochemical separation of substrate and product. All assays for the biochemical HTS were initially run in duplicate at a single concentration (10 uM for CYP450 assays and 25 uM for all others). […]

Structure (SMILES)	AC50	outcome
CCCCCCCCCCCCc1ccccc1S(=O)(=O)O	25 µM (active)	
Nc1cccc2c(N)cccc12		inactive
CCN(CC)CCNc1ccc(CNC=O)c2sc3ccc(OC)cc3c(=O)c12		inactive
